Reference: PubChem BioAssay
Calls of active or inactive are those of the source.

Legend:
[1] = compounds binding Alexa647 anti-His antibody – biochemical, small-molecule microarray, 635 nm fluorescence, artefact control for SMM control protein annotation, primary screen (AID 1128); settings: higher = more signal;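 further: score merges feature fluorescence with signal-to-noise for each printed compound spot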
[2] = test system: Human papillomavirus type 1a E7 protein (residues 1-88); experiment: HPV1a E7 small-molecule binders, primary screen, biochemical, small-molecule microarray, residues 1-88, 635 nm (AID 1129); settings: small-molecule microarray binding, fluorescence 635 nm; higher = more signal
[3] = target: Focal adhesion kinase 1 (Homo sapiens) (UniProt Q05397); experiment: PTK2 protein binding on printed compound slides – biochemical, small-molecule microarray, 635/667 nm fluorescence, BSA, DTT, primary screen (AID 1130); settings: 635 nm fluorescence, higher = more signal;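 further: composite of spot emission at 667 nm and signal to noise over triplicate slides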
Focal adhesion kinase 1 (Homo sapiens), sequence (Q05397 whole entry, looked up): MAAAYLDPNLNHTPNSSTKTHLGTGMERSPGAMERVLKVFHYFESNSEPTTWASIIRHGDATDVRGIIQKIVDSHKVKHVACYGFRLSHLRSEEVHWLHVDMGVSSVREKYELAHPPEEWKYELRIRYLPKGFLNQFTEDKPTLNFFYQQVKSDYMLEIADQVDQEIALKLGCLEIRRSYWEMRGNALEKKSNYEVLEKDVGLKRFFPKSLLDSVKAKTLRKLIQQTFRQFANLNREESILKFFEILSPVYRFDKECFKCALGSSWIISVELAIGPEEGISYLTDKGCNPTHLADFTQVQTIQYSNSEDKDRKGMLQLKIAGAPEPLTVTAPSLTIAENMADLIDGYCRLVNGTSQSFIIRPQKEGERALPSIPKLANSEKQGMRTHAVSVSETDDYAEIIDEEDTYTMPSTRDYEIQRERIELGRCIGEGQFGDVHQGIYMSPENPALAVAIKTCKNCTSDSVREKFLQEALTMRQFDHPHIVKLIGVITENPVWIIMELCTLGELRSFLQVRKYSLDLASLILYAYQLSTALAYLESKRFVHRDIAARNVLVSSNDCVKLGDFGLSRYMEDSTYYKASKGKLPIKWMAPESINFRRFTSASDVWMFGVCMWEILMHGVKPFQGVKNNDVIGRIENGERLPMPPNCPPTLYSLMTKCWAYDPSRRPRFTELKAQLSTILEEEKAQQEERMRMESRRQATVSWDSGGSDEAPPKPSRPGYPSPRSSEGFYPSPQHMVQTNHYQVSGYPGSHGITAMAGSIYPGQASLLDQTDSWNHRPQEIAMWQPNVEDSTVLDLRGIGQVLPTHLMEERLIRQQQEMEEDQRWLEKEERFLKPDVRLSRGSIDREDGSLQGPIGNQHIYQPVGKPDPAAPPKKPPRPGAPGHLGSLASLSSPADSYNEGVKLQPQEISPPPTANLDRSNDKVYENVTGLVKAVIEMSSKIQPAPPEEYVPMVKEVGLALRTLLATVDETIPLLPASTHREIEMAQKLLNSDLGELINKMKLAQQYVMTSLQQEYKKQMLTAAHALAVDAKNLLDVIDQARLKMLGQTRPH

[4] = test system: Fibrinogen (Alexa647-labelled); experiment: Alexa647-fibrinogen binding to printed small molecules – biochemical, small-molecule microarray, 635/667 nm fluorescence, artefact control for SMM control-protein annotation, profiling panel (AID 1131); settings: fibrinogen-A647 binding fluorescence, higher = more signal;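 further: z-score merges 667 nm fluorescence with per-spot signal-to-noise over triplicate slides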
[5] = target: Follistatin (Homo sapiens) (UniProt P19883); experiment: FST protein binding to printed compounds – biochemical, small-molecule microarray, 635/667 nm fluorescence, primary screen (AID 1132); settings: 635 nm fluorescence, higher = more signal
Follistatin (Homo sapiens), sequence (P19883 whole entry, looked up): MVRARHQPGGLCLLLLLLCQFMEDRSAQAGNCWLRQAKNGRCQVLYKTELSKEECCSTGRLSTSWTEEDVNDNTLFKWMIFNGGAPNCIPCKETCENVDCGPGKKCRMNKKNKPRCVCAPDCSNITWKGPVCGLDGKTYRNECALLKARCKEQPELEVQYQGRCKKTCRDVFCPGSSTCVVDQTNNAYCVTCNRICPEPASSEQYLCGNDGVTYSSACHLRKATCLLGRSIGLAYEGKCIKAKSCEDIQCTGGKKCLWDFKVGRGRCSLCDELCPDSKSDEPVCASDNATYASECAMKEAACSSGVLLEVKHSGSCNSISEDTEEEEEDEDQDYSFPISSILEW

[6] = target: Fibroblast growth factor 2 (Homo sapiens) (UniProt P09038); experiment: basic fibroblast growth factor binding to printed compounds – biochemical, small-molecule microarray, 635/667 nm fluorescence, primary screen (AID 1133); settings: FGF2, fluorescence 635/667, higher = more signal
Fibroblast growth factor 2 (Homo sapiens), sequence (P09038 whole entry, looked up): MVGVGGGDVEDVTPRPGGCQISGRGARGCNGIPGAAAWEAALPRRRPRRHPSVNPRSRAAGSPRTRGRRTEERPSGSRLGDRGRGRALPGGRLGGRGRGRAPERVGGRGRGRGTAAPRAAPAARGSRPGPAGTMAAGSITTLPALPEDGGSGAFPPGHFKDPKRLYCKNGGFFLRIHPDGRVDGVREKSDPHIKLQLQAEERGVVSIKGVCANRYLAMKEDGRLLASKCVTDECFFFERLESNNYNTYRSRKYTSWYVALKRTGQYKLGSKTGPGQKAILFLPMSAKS

[7] = JC-1 mitochondrial potential readout, lung cancer cells – cell-based, A549, JC-1 fluorescence, basal, 24 h, 100 nL, profiling panel (AID 1138); settings: higher = more signal;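 further: A549 lung adenocarcinoma cells under basal conditions with no added stimulus; test concentration not given here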
Lefty1 = Lefty1 protein binding to printed compounds – biochemical, small-molecule microarray, 635/667 nm fluorescence, primary screen (AID 1139); settings: fluorescence 635/667, higher = more signal
[8] = test system: wheat germ agglutinin (Triticum aestivum), Alexa647-labelled; experiment: Alexa647-WGA lectin binding to printed small molecules – biochemical, small-molecule microarray, 635/667 nm fluorescence, artefact control for SMM control-protein annotation, profiling panel (AID 1140); settings: WGA-A647 binding, 635 nm fluorescence, higher = more signal;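 further: score merges 667 nm feature emission with signal to noise over triplicate slides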
[9] = target: Luciferin 4-monooxygenase (Photinus pyralis) (UniProt P08659); experiment: inhibition of purified Photinus pyralis luciferase – biochemical, luminescence, purified enzyme, 2006 set, primary screen (AID 1141); settings: purified firefly luciferase, SteadyGlo luminescence, 30 min; higher = more signal, called active from +8 up or from −8 down;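 further: cell-free assay with purified firefly luciferase at 100 ng per well in PBS; test concentration not given here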
Luciferin 4-monooxygenase (Photinus pyralis), sequence (P08659 whole entry, looked up): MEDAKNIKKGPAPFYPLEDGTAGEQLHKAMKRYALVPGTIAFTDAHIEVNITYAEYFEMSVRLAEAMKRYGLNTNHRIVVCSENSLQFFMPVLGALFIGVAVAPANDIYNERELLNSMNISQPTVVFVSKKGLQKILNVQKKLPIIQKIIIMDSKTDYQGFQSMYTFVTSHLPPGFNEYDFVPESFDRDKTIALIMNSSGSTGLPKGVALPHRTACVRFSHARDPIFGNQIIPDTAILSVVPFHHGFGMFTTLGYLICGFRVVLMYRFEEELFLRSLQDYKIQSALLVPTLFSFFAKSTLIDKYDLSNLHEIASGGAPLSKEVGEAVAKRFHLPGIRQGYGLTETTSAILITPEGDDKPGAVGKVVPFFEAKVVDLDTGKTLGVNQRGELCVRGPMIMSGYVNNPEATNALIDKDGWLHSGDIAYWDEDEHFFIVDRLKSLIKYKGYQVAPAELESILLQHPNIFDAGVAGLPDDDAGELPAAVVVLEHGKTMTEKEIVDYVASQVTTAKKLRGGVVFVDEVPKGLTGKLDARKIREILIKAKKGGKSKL

Structure (SMILES) | composite z-score [1] | composite z-score [2] | composite z-score [3] | composite z-score [4] | composite z-score [5] | composite z-score [6] | z-score [7] | composite z-score (Lefty1) | composite z-score [8] | z-score [9]
C=CCN(C(=O)C1N(c2ccc(CCO)cc2)C(=O)C2C(C(=O)O)C3C=CC21O3)C(C)(C)C (stereo not given) | -1.51 | -0.55 | -0.612 | -1.4 | -2.8 | -2.13 | -0.112 | -3.43 | -2.09 | -0.163 (inactive)
CC(=O)NCCCC[C@@H]1NC(=O)[C@@H]2C[C@H](C(=O)NCCCCCCN(C)C)[C@H](c3ccc(O)cc3)N2C1=O | 2.82 | 1.26 | 0.383 | 0.53 | 1.34 | 1.56 | 0.543 | 1.58 | 1.25 | -0.916 (inactive)
N#Cc1ccc(NN2C(C(O)c3ccc(I)cc3)C=CC3C(=O)N(c4ccccc4)C(=O)C32)cc1 (stereo not given) | 1.33 | 1.25 | 0.945 | 0.945 | 0.402 | -0.194 | 1.96 | -0.491 | 1.3 | 0.628 (inactive)
C=CC[C@]1(C(N)=O)N=C(c2ccc(OCCCO)cc2)O[C@H]1c1ccccc1CN=[N+]=[N-] | 3.2 | 0.928 | 0.409 | 1.01 | 0.653 | -0.373 | 0.766 | -0.484 | 1.43 | -1.47 (inactive)
C=CCNC(=O)[C@H]1[C@@H]2C(=O)O[C@@H](c3ccccc3)[C@@H](c3ccccc3)N2[C@@H](c2ccccc2OCCO)[C@]12C(=O)N(C(=O)OCCOC)c1ccc(C#CCC(C(=O)OC)C(=O)OC)cc12 | 2.1 | 1.2 | 0.751 | 0.709 | 1.24 | 1.06 | -1.18 | 0.779 | 1.08 | -0.509 (inactive)
O=C1c2ccccc2[C@@]2(Cc3ccccc3N(CC(F)(F)F)C2=O)[C@H](c2ccc(CO)cc2)N1C1CCCCC1 | -0.194 | -0.07 | -0.103 | -0.243 | 1.06 | 1.06 | 0.835 | 0.531 | -0.643 | -0.637 (inactive)
COCCOC(=O)N1C(=O)[C@@]2(c3cc(C#CC4(O)CCCCCC4)ccc31)[C@H](C(=O)N1CCCCCCC1)[C@H]1C(=O)O[C@H](c3ccccc3)[C@H](c3ccccc3)N1[C@@H]2c1ccc(O)cc1 | 1.25 | 1.22 | 0.646 | 0.72 | 1.48 | 0.536 | 0.208 | 1.08 | 1.38 | -1.27 (inactive)
Cc1ccc(S[C@]2(C(=O)NCCN3CCOCC3)CC(=O)N(C3Cc4ccccc4C3)[C@@H]2c2ccc(CO)cc2I)cc1 | 0.0031 | -0.521 | 0.355 | 0.0025 | -1.23 | -1.41 | 1.3 | -1.21 | 1.01 | -0.83 (inactive)
CCCNC(=O)[C@@H]1c2ccccc2C(=O)N(C2CCCCC2)[C@H]1c1ccc(CO)cc1 | 2.26 | 1.22 | 0.798 | 0.958 | 0.927 | 0.915 | 0.888 | 0.443 | 0.795 | 0.311 (inactive)
C[C@]1(C(=O)NCCN2CCOCC2)c2ccccc2C(=O)N(Cc2ccccc2)[C@H]1c1ccc(CO)cc1 | 1.6 | -0.385 | -0.43 | -0.665 | 0.0342 | -0.256 | -1.19 | -0.718 | -0.208 | 1.47 (inactive)
C=CCC(OC(C)=O)[C@@H]1[C@@H](N(Cc2ccc(-c3cccc(C(F)(F)F)c3)o2)C(=O)Cc2ccc(F)cc2)c2cc(OCCCO)ccc2N1C(=O)c1ccc(-c2ccccc2)cc1 (stereo not given in full) | -0.656 | -0.922 | -0.131 | -0.531 | 0.16 | -0.246 | 1.74 | -0.173 | 0.294 | -0.306 (inactive)
CCOC(=O)C1=CC[C@@H](c2ccccc2)N(S(=O)(=O)c2ccc(C)cc2)[C@H]1C | 1.18 | 1.24 | 0.147 | 1.02 | 0.92 | 0.952 | 3.66 | 0.778 | 0.457 | 0.347 (inactive)
COCCOC(=O)N1C(=O)[C@@]2(c3cc(C#CCCO)ccc31)[C@H](c1ccc(O)cc1)N1[C@H](c3ccccc3)[C@H](c3ccccc3)OC(=O)[C@H]1[C@@H]2C(=O)Nc1nc2ccccc2s1 | 0.607 | 1.19 | 0.214 | 0.992 | 1.27 | 0.955 | -2.54 | 1.22 | 0.658 | 0.0884 (inactive)
COc1ccc([Si](C)(C)[C@H]2[C@H](CCO)O[C@@]3(C(=O)N(Cc4ccc(N5CCCCC5=O)cc4)c4ccccc43)[C@@H]2C)cc1 | 1.91 | 1.1 | 0.0098 | 0.903 | 1.3 | 0.753 | 1.33 | 1.36 | 1.14 | -1.39 (inactive)
[N-]=[N+]=NCc1ccccc1C[C@]1(C(=O)N2CCCCC2)N=C(c2ccc(OCCCO)cc2)O[C@H]1c1ccccc1CN=[N+]=[N-] | 0.538 | 1.21 | 0.652 | 0.947 | 1.04 | -0.369 | -0.0989 | 0.453 | 0.59 | -1.02 (inactive)
O=C1C2C=CC(C(O)c3ccccc3)N(n3cnnc3)C2C(=O)N1Cc1ccccc1 (stereo not given) | 0.0968 | 0.561 | 0.321 | 0.249 | 0.438 | -0.0128 | 0.348 | -0.497 | -0.164 | -1.55 (inactive)
CCCC=C(CCC)[C@@H](NS(=O)(=O)c1ccc(-c2ccccc2)cc1)c1ccc(C(=O)OC)cc1 | 0.5 | -0.997 | -0.15 | -0.285 | -0.407 | -0.624 | -2.58 | -0.707 | -0.153 | 1.67 (inactive)
O=C1c2ccccc2[C@](Cc2ccccc2I)(C(=O)O)[C@H](c2ccc(CO)cc2)N1C1CCCCC1 | 1.52 | 1.24 | 0.398 | 0.801 | 1.33 | 1.06 | -0.254 | 0.4 | 1.13 | -0.757 (inactive)
Cc1ccc(S[C@]2(C(=O)NC(C)C)CC(=O)N(C3Cc4ccccc4C3)[C@@H]2c2ccc(CO)cc2)cc1 | 2.13 | 0.627 | 0.447 | 0.686 | 0.34 | -0.438 | 0.186 | 0.123 | 0.923 | 0.187 (inactive)
CCCCO[C@H]1C[C@H]2C(Br)=C[C@@]1(CO)C(=O)[C@]21CO1 | -0.487 | -0.153 | 0.692 | -0.46 | 0.452 | 0.0225 | 0.826 | 0.641 | -0.283 | -0.553 (inactive)
Cc1ccc(N2C(=O)c3ccccc3[C@](C)(C(=O)NCC(C)C)[C@@H]2c2ccc(CO)cc2)nc1 | -1.02 | -1.2 | -1.04 | -1.43 | -0.125 | -0.671 | -0.393 | -0.589 | 0.0574 | 0.525 (inactive)
C=C[C@H](OC)[C@@H](OC(=O)Nc1ccc(SC)cc1)c1ccc(O)c(F)c1 | 0.705 | 0.0378 | -0.264 | 0.756 | 0.171 | 0.781 | -0.97 | -0.0871 | 0.0251 | -3.45 (inactive)
CCOC(=O)C[C@H]1[C@H](OC(=O)c2cc3ccccc3oc2=O)[C@@H](NC(=O)C2CCCCC2)c2cc(OCCCO)ccc2N1C(=O)c1ccc2ccccc2n1 | 0.0957 | 0.791 | 2.65 | 0.443 | 1.13 | 0.324 | 0.539 | 0.522 | 0.755 | 0.777 (inactive)
CO[C@H]1O[C@H](CO)[C@@H](OC(=O)Nc2ccccc2)[C@H](OC(=O)Nc2ccc3c(c2)OCO3)[C@@H]1OC(=O)Nc1ccc2c(c1)OCO2 | 2.53 | 1.2 | 1.02 | 0.771 | 0.87 | 0.0385 | 1.18 | 0.563 | 1.21 | -5.6 (inactive)
